What is called AC50 is the concentration at which the activity in the assay is half-maximal.

The structures appear in SMILES notation. Values joined by “and” are separate entries in the source; they are usually repeats but may differ in a detail not shown here. Identical values can stand only once. Records with an inconclusive call do not appear. Active and inactive are the calls of the source. Rule for the calls, unless noted: active = hit-call score of the fitted dose curve at least 0.9, where 1 is the maximum; inactive = score below 0.9.

These results are taken from PubChem BioAssay (EPA / NIEHS).

Experiment [1] deals with Retinoic acid receptor RXR-alpha (Homo sapiens) (UniProt P19793). Briefly: OT_NURR1_NURR1RXRa_1440: Odyssey Thera (OT) 24-hour HEK293T Protein Complementation Assay for Nurr1/retinoid X receptor (RXR) (AID 2283386; active = hit-call score of the fitted dose curve at least 0.9, where 1 is the maximum). In a few lines:
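Fluorescence PCA read-out; HEK293T; 24 h post-dose; bait/prey fused to reporter fragments; gain-of-signal fit vs DMSO negative control.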

Experiment [2] concerns the target Peroxisome proliferator-activated receptor gamma (Homo sapiens) (UniProt P37231). Briefly: OT_PPARg_PPARgSRC1_0480: Odyssey Thera (OT) 8-hour Protein-Complementation Assay for Peroxisome Proliferator-activated Receptor Gamma / SRC-1 Co-activator (AID 2283387; active = hit-call score of the fitted dose curve at least 0.9, where 1 is the maximum). A digest of the protocol: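 HEK293T transiently transfected with PPARg and SRC-1 fused to Venus YFP fragments, compounds 8 h at 37C. Fixed, Draq5-stained cells imaged; nuclear/cytoplasmic 488 nm fluorescence ratio over at least 350 cells per image; gain fitted versus DMSO.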

Experiment [3] shares this target. The experiment in a line: OT_PPARg_PPARgSRC1_1440: Odyssey Thera (OT) 24-hour Protein-Complementation Assay for Peroxisome Proliferator-activated Receptor Gamma/ SRC-1 Co-activator (AID 2283388; active = hit-call score of the fitted dose curve at least 0.9, where 1 is the maximum). In a few lines: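 HEK293T cells transiently transfected with PPARg and SRC-1 fused via (Gly4Ser)2 linker to split Venus YFP fragments (IFP1/IFP2) were dosed 24 h; fixed, Draq5-stained, imaged at 488/635 nm; nuclear/cytoplasmic fluorescence ratio scored versus DMSO baseline, gain-of-signal.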

Read-out in experiment [4]: Tumor necrosis factor receptor superfamily member 6 (Homo sapiens) (UniProt P25445)
Briefly: LTEA_HepaRG_FAS: Life Technologies and Expression Analysis (LTEA) Assay for Fas cell surface death receptor (FAS) using HepaRG (AID 2283447). To be noted: mRNA level, 48 h; actives raise or lower the signal. A digest of the protocol:
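FAS transcript level was measured by TaqMan qRT-PCR against three housekeeping genes after 48 h chemical exposure. Cells were HepaRG, 0.5% DMSO vehicle, with a top concentration of 100 uM and half-log dilutions over eight points, in duplicate.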

Read-out in experiment [5]: Cyclin D2 (CCND2), CCND2 (gene 894)
Briefly: LTEA_HepaRG_CCND2: Life Technologies and Expression Analysis (LTEA) Assay for Cyclin D2 (CCND2) using HepaRG (AID 2283449). As to conditions: mRNA level, 48 h; actives raise or lower the signal. In a few lines: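 CCND2 transcript levels, quantified by qRT-PCR and normalised to three housekeeping genes, were fitted bidirectionally against 0.5% DMSO. HepaRG cultures were dosed 48 h in duplicate with an 8-point half-log series up to 100 uM.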

Read-out in experiment [6]: Cyclin Dependent Kinase Inhibitor 1A (CDKN1A), CDKN1A (gene 1026)
The experiment in a line: LTEA_HepaRG_CDKN1A: Life Technologies and Expression Analysis (LTEA) Assay for Cyclin Dependent Kinase Inhibitor 1A (CDKN1A) using HepaRG (AID 2283450). As to conditions: mRNA level, 48 h; actives raise or lower the signal. In a few lines:
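Differentiated human HepaRG cells, pre-cultured 48 h, were exposed in duplicate for 48 h in serum-free induction medium to eight half-log concentrations up to 100 uM (0.5% DMSO). CDKN1A mRNA was measured by qRT-PCR, normalized to ACTB/GAPDH/POLR2A, bidirectionally fitted versus DMSO.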

Read-out in experiment [7]: Cyclin D1 (CCND1), CCND1 (gene 595)
Briefly: LTEA_HepaRG_CCND1: Life Technologies and Expression Analysis (LTEA) Assay for Cyclin D1 (CCND1) using HepaRG (AID 2283451).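 For AC50: TaqMan qRT-PCR transcript level normalised to ACTB GAPDH and POLR2A housekeeping genes.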 To be noted: mRNA level, 48 h; actives raise or lower the signal. A digest of the protocol:
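Differentiated human HepaRG cells in serum-free induction medium were exposed 48 h to eight half-log concentrations up to 100 uM in 0.5% DMSO; mRNA quantified by TaqMan qRT-PCR, normalized to ACTB, GAPDH, POLR2A, fitted bidirectionally versus DMSO.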

Read-out in experiment [8]: catalase (CAT), CAT (gene 847)
Briefly: LTEA_HepaRG_CAT: Life Technologies and Expression Analysis (LTEA) Assay for catalase (CAT) using HepaRG (AID 2283452).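 For AC50: TaqMan qRT-PCR signal normalized to ACTB GAPDH and POLR2A housekeeping genes.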 To be noted: mRNA level, 48 h; actives raise or lower the signal. In a few lines: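 Expression of CAT was quantified by TaqMan qRT-PCR with ACTB/GAPDH/POLR2A normalization after 48 h chemical exposure of HepaRG. Eight-point half-log series, top 100 uM, in 0.5% DMSO; gain or loss fitted against vehicle.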

Read-out in experiment [9]: Fatty acid synthase (Homo sapiens) (UniProt P49327)
Briefly: LTEA_HepaRG_FASN: Life Technologies and Expression Analysis (LTEA) Assay for Fatty Acid Synthase (FASN) using HepaRG (AID 2283448). As to conditions: mRNA level, 48 h; actives raise or lower the signal. A digest of the protocol: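 HepaRG, 48 h exposure, 8-pt half-log series top 100 uM, 0.5% DMSO vehicle, duplicates. Readout: FASN transcript by Fluidigm qRT-PCR; housekeeping-normalized; bidirectional curve fit vs DMSO baseline.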

The nature of experiment [10]: CEETOX_H295R_11DCORT: CeeTox H295R High-throughput Steroidogenesis Assay for 11-Deoxycortisol (11DCORT) (AID 2283432).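 Note: 11-deoxycortisol secreted into the medium measured by LC-MS/MS.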 As to conditions: actives raise or lower the signal. In a few lines: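 H295R cells prestimulated 48 h with 10 uM forskolin, then exposed 48 h to chemical in 0.1% DMSO. 11-Deoxycortisol in medium quantified by HPLC-MS/MS after MTBE extraction; bidirectional fit versus DMSO. MTT viability read in same wells.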

Experiment [11] can be described thus: CEETOX_H295R_OHPREG: CeeTox H295R High-throughput Steroidogenesis Assay for OH-Pregnenolone (OHPREG) (AID 2283434). As to conditions: actives raise or lower the signal. A digest of the protocol: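 Secreted 17alpha-hydroxypregnenolone measured by HPLC-MS/MS after liquid-liquid extraction. Human adrenal H295R cells received 48 h forskolin (10 uM) stimulation before 48 h chemical exposure at 0.1% final DMSO; MTT viability in same wells; bidirectional fit against DMSO.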

Experiment [12] in a line: CEETOX_H295R_OHPROG: CeeTox H295R High-throughput Steroidogenesis Assay for OH-Progesterone (OHPROG) (AID 2283435).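 Note: 17alpha-hydroxyprogesterone secreted into medium measured by HPLC-MS/MS.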 To be noted: actives raise or lower the signal. A digest of the protocol:
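HPLC-MS/MS quantification of 17alpha-hydroxyprogesterone secreted by H295R cells after 48 h chemical exposure, following 48 h 10 uM forskolin prestimulation. Gain or loss of signal fitted relative to DMSO. Viability checked by MTT in the same wells.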

Experiment [13] in a line: CEETOX_H295R_ANDR: CeeTox H295R High-throughput Steroidogenesis Assay for Androstenedione (ANDR) (AID 2283436). To be noted: actives raise or lower the signal. A digest of the protocol:
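Medium from 48 h chemical-treated H295R adrenal cells was extracted with MTBE and androstenedione measured by LC-MS/MS. Activity was fit in both directions relative to DMSO. Cytotoxic concentrations were re-tested after dilution until MTT viability reached ≥70%.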

A short description of experiment [14]: CEETOX_H295R_CORTIC: CeeTox H295R High-throughput Steroidogenesis Assay for Corticosterone (CORTIC) (AID 2283437). As to conditions: actives raise or lower the signal. A digest of the protocol: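 Medium corticosterone was quantified by tandem mass spectrometry following 48 hours of chemical exposure (0.1% DMSO) in human H295R cells previously stimulated 48 hours with 10 uM forskolin. Viability checked by MTT; chemicals diluted and retested when viability fell below 70%.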

Experiment [15] in a line: CEETOX_H295R_CORTISOL: CeeTox H295R High-throughput Steroidogenesis Assay for Cortisol (AID 2283438).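 Note: cortisol secreted into medium quantified by LC-MS/MS.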 As to conditions: actives raise or lower the signal. A digest of the protocol:
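Read-out: cortisol in culture medium by reverse-phase C18 HPLC with ESI-positive tandem MS, after MTBE liquid-liquid extraction. Cells: human adrenal H295R, forskolin-primed (10 uM, 48 h) before 48 h chemical exposure in 0.1% DMSO.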

Experiment [16] in a line: CEETOX_H295R_DOC: CeeTox H295R High-throughput Steroidogenesis Assay for DOC (AID 2283439). As to conditions: actives raise or lower the signal. In a few lines:
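Human adrenocortical H295R cells, passages up to 10, received 10 uM forskolin for 48 h before chemical addition. After another 48 h exposure in 0.1% DMSO, secreted DOC was measured by LC-MS/MS, with gain or loss fitted against DMSO controls.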

The nature of experiment [17]: CEETOX_H295R_PROG: CeeTox H295R High-throughput Steroidogenesis Assay for Progesterone (PROG) (AID 2283442). To be noted: actives raise or lower the signal. A digest of the protocol:
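H295R human adrenal cells were prestimulated with 10 uM forskolin for 48 h, then exposed to test chemical (0.1% DMSO final) for 48 h. Medium progesterone was MTBE-extracted and quantified by HPLC-MS/MS, with bidirectional fitting against DMSO.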

Chain of Fatty acid synthase (Homo sapiens) (P49327 whole entry, looked up): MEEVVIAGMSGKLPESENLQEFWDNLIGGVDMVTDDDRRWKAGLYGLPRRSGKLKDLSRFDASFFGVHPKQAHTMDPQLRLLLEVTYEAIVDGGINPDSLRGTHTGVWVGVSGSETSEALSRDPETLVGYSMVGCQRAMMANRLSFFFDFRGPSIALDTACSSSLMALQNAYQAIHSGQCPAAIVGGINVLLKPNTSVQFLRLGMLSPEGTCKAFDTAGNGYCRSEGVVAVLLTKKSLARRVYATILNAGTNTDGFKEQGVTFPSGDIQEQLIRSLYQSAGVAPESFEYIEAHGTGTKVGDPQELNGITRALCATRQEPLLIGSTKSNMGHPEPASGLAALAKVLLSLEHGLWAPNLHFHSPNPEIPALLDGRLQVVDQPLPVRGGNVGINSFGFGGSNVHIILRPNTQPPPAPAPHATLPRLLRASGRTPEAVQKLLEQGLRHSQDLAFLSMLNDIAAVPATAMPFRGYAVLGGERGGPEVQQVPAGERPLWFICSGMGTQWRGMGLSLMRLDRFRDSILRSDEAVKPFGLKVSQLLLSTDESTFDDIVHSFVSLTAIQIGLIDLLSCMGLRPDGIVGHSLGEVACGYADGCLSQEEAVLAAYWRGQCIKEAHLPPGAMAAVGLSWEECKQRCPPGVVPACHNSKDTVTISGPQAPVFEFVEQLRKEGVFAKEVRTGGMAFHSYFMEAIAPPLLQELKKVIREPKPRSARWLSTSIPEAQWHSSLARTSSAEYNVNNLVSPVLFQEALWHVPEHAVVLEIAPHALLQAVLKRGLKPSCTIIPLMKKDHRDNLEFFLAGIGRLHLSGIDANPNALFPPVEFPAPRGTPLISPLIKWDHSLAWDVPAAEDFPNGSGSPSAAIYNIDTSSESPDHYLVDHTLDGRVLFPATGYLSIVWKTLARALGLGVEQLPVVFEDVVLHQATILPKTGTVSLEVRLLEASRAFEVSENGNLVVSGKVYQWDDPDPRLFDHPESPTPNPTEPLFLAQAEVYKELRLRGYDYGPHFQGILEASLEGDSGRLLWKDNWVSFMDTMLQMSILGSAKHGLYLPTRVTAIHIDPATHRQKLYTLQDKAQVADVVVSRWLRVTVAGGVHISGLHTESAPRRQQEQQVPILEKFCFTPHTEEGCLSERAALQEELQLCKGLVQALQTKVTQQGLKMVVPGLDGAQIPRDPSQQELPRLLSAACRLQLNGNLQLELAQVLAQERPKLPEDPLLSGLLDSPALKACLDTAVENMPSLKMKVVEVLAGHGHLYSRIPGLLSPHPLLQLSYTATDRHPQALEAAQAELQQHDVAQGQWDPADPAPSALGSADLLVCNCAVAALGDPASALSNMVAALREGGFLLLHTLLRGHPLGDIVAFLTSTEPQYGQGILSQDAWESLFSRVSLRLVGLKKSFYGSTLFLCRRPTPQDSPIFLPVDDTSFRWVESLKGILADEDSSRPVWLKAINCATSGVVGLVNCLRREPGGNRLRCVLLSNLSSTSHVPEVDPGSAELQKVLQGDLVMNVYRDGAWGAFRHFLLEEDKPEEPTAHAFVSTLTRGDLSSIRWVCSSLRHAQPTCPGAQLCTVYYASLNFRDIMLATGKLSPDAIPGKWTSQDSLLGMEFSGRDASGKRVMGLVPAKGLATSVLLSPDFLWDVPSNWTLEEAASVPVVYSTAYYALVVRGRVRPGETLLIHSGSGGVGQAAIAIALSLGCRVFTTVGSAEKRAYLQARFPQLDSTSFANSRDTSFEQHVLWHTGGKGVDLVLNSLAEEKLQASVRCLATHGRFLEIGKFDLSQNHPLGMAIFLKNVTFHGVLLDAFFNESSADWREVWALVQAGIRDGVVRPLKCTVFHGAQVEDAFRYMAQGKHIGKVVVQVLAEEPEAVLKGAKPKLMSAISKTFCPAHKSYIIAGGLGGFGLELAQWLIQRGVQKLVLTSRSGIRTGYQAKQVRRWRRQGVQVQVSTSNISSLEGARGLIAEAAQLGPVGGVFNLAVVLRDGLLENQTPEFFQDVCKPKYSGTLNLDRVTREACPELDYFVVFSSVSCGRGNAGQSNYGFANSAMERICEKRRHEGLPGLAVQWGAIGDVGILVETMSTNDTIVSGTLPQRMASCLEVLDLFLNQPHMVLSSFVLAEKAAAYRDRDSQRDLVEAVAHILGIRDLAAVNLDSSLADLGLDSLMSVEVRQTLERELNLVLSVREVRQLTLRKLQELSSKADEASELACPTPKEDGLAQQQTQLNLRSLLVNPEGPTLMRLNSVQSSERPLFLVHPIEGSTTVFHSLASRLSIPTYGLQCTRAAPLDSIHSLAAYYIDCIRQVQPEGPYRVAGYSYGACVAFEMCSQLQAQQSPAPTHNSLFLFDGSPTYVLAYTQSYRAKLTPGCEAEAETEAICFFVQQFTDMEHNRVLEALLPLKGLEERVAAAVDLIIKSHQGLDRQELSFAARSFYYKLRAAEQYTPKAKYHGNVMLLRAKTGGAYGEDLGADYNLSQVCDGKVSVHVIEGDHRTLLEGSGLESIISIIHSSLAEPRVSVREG
Chain of Retinoic acid receptor RXR-alpha (Homo sapiens) (P19793 whole entry, looked up, the tested form may be a part): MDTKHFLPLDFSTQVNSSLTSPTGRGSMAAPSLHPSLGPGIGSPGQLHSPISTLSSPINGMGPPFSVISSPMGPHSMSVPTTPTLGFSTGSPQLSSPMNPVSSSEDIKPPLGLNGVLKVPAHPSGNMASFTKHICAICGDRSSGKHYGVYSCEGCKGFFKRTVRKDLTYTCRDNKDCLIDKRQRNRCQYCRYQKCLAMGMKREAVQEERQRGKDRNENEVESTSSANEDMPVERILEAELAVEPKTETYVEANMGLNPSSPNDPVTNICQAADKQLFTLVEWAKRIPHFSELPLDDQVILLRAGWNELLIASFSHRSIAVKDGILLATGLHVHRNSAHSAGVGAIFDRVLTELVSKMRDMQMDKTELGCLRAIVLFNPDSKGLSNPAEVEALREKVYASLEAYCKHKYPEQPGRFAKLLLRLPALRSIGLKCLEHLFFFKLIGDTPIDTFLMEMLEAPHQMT
Chain of Peroxisome proliferator-activated receptor gamma (Homo sapiens) (P37231 whole entry, looked up, the tested form may be a part): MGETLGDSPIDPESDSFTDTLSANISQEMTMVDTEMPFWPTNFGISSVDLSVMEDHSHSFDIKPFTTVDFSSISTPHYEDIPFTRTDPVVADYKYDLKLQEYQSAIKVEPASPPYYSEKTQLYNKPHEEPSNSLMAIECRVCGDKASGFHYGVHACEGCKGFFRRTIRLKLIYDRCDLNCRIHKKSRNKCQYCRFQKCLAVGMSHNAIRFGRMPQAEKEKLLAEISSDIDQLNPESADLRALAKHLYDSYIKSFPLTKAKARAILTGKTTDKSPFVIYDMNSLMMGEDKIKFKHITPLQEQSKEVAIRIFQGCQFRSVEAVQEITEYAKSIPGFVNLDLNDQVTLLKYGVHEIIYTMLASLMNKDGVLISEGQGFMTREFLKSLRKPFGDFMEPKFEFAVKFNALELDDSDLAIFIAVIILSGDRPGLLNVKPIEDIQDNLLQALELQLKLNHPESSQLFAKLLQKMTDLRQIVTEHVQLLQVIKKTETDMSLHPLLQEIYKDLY

For the compound `CCn1nc(Cc2ccccc2)cc1C1CCN(C[C@H]2C[C@H](N(C)[C@@H](C(=O)O)C(C)C)C[C@@H]2c2cccc(F)c2)CC1`, the compound was classed as inactive in experiment [1], in experiment [2], in experiment [3], in experiment [4], in experiment [5] and in experiment [6]. In addition, the call in [7] and in [8] was inactive.

Take `CC1(C)C(=O)N(Br)C(=O)N1Br`: the call in experiment [1], in experiment [2], in experiment [3], in experiment [4], in experiment [9] and in experiment [5] was inactive. The call in [6] and in [8] was inactive.

With `CCOCCOCCOCCO`, the call in experiment [1], in experiment [2], in experiment [3], in [9], in [6] and in [7] was inactive. Moreover, the call in [8] was inactive.

With `O=C1CCCCCN1`, the compound was called inactive in experiment [2], in experiment [3], in [4], in [5], in [6] and in experiment [7]. For the same compound, in [8], the outcome was inactive.

Consider `C1N2CN3CN1CN(C2)C3`, for which the call in experiment [1], in [2], in experiment [3], in experiment [4], in [5] and in [6] was inactive. The compound was classed as inactive in experiment [7] and in experiment [8].

In the case of `CC(=O)c1ccc2c(c1)[C@H](NC(=O)c1ccc(F)cc1)[C@@H](O)C(C)(C)O2`, the compound was classed as inactive in experiment [2], in experiment [3], in experiment [4], in [5], in experiment [6] and in experiment [8].

In the case of `Nc1nc2ncc(CNc3ccc(C(=O)N[C@@H](CCC(=O)O)C(=O)O)cc3)nc2c(=O)[nH]1`, the compound was classed as inactive in experiment [1], in [2], in experiment [3], in experiment [4], in [9] and in experiment [5]. Besides, the compound was called inactive in experiment [6] and in experiment [8].

Regarding `NC(=O)NO`, the outcome in experiment [1], in experiment [4], in experiment [5], in experiment [6] and in [8] was inactive.

Consider `CC(C)CCCCCCCOC(=O)CCCCC(=O)OCCCCCCCC(C)C`, for which the compound was classed as inactive in experiment [1], in experiment [2], in [3], in experiment [4], in experiment [5] and in experiment [6]. In addition, the compound was called inactive in experiment [7] and in [8].

In the case of `CC(C)CCO`, the compound was called inactive in experiment [1], in [2], in experiment [3], in experiment [9], in experiment [5] and in experiment [6]. The compound was called inactive in experiment [7] and in experiment [8].

As to `CC(O)CN(CCN(CC(C)O)CC(C)O)CC(C)O` (stereo not drawn), the compound was called inactive in [1], in [2], in experiment [3], in [4], in [5] and in experiment [6]. The outcome in experiment [8] was inactive. Besides, the half-maximal activity concentration (AC50) in experiment [7] is 12.5 µM (active).

In the case of `CCOC(=O)COc1ccc2c(c1)CC(NCC(O)c1cccc(Cl)c1)CC2` (stereo not drawn), in experiment [1], the AC50 is 10.7 µM (active) and 10.3 µM (active). Further, the outcome in experiment [2], in experiment [4], in experiment [9], in experiment [5], in experiment [6] and in experiment [7] was inactive. Moreover, the compound was called inactive in experiment [8].

`Cc1ccc(C)c(O)c1`: the compound was classed as inactive in experiment [1], in experiment [2], in [3], in experiment [4], in [5] and in experiment [6]. In addition, the result in experiment [7] and in [8] was inactive.

In the case of `Fc1ccccc1[C@@H](F)COC1CCC(Nc2ncnc3[nH]ncc23)CC1` (stereo partly drawn), the outcome in experiment [2], in [3], in experiment [13], in experiment [16], in [17] and in [4] was inactive. Moreover, the outcome in experiment [5] was inactive. In addition, the AC50 was 5 µM (active) in experiment [10]; 5 µM (active) in [11]; 3.91 µM (active) in [12]; 1.41 µM (active) in experiment [14]; 5 µM (active) in experiment [15]; 50 µM (active) in [9]. In addition, the concentration at half-maximal activity (AC50) in experiment [6] is 31.8 µM (active); in [7], 86.4 µM (active); in [8], 37.3 µM (active).
